# Experimental data from PubChem BioAssay AID624416 (The Scripps Research Institute Molecular Screening Center, 2012).
# In all, about 360,000 compounds went through this assay and about 1,500 (0.42%) were called active. The full list was thinned out, with actives kept by preference. Unmarked numbers belong to inactive results. Cut-off read from the data, not from the text of the source: active = inhibition above about 8.5%; inactive = the rest.
# Tested on: HIV-1 gp120 / PG9 antibody interaction
# Test: small molecules engaging PG9 antibody – biochemical, TR-FRET, primary screen (AID 624416)
# Conditions: TR-FRET gp120-PG9 antibody binding; at 6.7 µM; stronger effect = higher value
row,SMILES,inhibition
1,COc1ccccc1CCn1cnc(-c2ccccc2)c1C(C)C,2.18%
2,Cc1csc(SCC(=O)Nc2ccc(C)c(S(=O)(=O)N(C)C)c2)n1,-0.14%
3,CCn1c(SCC(=O)Nc2cccc(F)c2)nnc1-c1cc2cc(Br)ccc2o1,24.2% (active)
4,CCc1ccccc1OCC(=O)Nc1ccc2c(c1)OCCO2,-0.52%
5,Nc1nc2c(ncn2[C@@H]2O[C@H](C(=O)N[C@@H](Cc3ccccc3)C(=O)NCc3ccccc3)[C@@H](O)[C@H]2O)c(=O)[nH]1,0.08%
6,COc1ccc(CC(=O)Nc2ccc(-c3nnc(-c4ccccc4)o3)cc2)cc1,9.44% (active)
7,Nc1ncnc2c1ncn2[C@@H]1O[C@H](C(=O)N[C@@H](CCc2ccccc2)C(=O)NCC(=O)N2CCOCC2)[C@@H](O)[C@H]1O,-1.35%
8,COC(=O)C(C(=O)OC)c1ccccc1NS(=O)(=O)c1cccc2ccccc12,0.18%
9,N#C/C=C1\Sc2ccccc2C(=O)N1CC(=O)N1CCN(S(=O)(=O)c2ccccc2)CC1,16.5% (active)
10,CCOC(=O)N1CCN(C(=O)C[C@H]2C[C@@]3(C(=O)OC)C(=C[C@H](C4CCCC4)O[C@@H]3C)N(Cc3ccccc3)C2=O)CC1,-1.34%
11,Cc1nc(-c2ccccc2)sc1-c1nc(-c2ccccc2)ncc1S(=O)(=O)c1ccccc1,10.9% (active)
12,Cc1ccccc1C(=O)N[C@H](C(=O)N1CCC[C@H]1C(=O)NCc1ccccc1)C(C)C,-2.77%
13,O=C(O)c1ccccc1-c1ccccc1C(=O)Nc1nccs1,1.5%
14,COC(=O)C1=C(C)N(Cc2ccc(C(F)(F)F)cc2)C(=NCc2ccccc2)NC1c1ccccc1C(F)(F)F (stereo unspecified),-0.97%
15,CCCc1nc(SCC(=O)Nc2ccc(S(=O)(=O)N(C)C)cc2)c2ccccc2n1,27% (active)
16,CC[C@H](NC(=O)[C@H](Cc1ccccc1)NC(=O)[C@H]1O[C@@H](n2cnc3c(=O)[nH]c(N)nc32)[C@H](O)[C@@H]1O)c1ccccc1,1.17%
17,CCCC(=O)Nc1cc(OCC)c(NC(=O)NC2CCCCC2)cc1OCC,-1.64%
18,Cc1noc(C)c1NC(=O)Nc1ccc2c(c1)C(=O)N([C@H](C)CO)C[C@H](C)[C@H](CN(C)Cc1ccncc1)OCCCC[C@@H](C)O2,0.19%
19,COc1ccc(C2=CN(Cc3ccccc3)C(c3ccc(OC)cc3)CC2=O)cc1 (stereo unspecified),4.38%
20,CCOc1ccc2nc(N3CCCN(C(=O)Nc4ccccc4C)CC3)c(C#N)cc2c1,1.36%
21,Cc1ccc2nc(CN(C)C(=O)[C@@H](Cc3ccccc3)NC(=O)[C@H]3O[C@@H](n4ccc(=O)[nH]c4=O)[C@H](O)[C@@H]3O)[nH]c2c1,-1.8%
